The assay deals with ARL4D. The assay is described as follows: pooled miR-30 sensor sort-seq; sequence = guide strand. Particulars: shRNA.
With TTGTTGGCCAGCACCAGCACTG, the sensor-assay potency score (higher = more potent) was -0.806. For the sequence TACGTCTCCACAGTCCTGCAGC, the sensor-assay potency score (higher = more potent) was -0.421. The value for TGGACAAACTCCTTGAACTTGA was -0.891; that for TTCCTCTTGAGGATCATCTCAT was 0.0255. The value for AGACCGTCCACAGCGCTGCAGC was -1.79; that for TTGCACATGAGTGAGAGTGGCG was -0.774; that for ACAAACACTAGACCGTCTGTCC was -0.415. In the case of ACACTCTGGACAAACTCCTTGA, the sensor-assay potency score (higher = more potent) is -0.682.

Turning to AACACTAGACCGTCTGTCCGGC, the sensor-assay potency score (higher = more potent) is -0.396. The result for TTCTCGGTGTTGAAGCCTTTGG reads -1.06. Consider AAGAGCGCCACAGTGGTCGCAG, for which the sensor-assay potency score (higher = more potent) was -0.161. The value for TGGAAGGTGATGCCACGCGATC was -1.76.

As to TCCTCTTGAGGATCATCTCATA, the sensor-assay potency score (higher = more potent) is -1.96.

With TTTGGTGGGGACACTCTGGACA, the sensor-assay potency score (higher = more potent) is -0.71.

With TGATTCGGTGCAACTCCACCTT, the sensor-assay potency score (higher = more potent) was determined as 0.0703.

Values taken from the OligoGym collection.
Further: reference of the scale not given here.
